# Test results reported in PubChem BioAssay AID504706 (National Center for Advancing Translational Sciences (NCATS), 2011).
# Hit rate of the full screen: of about 320,000 compounds, about 200 (0.062%) were called active. Roughly 6% stayed inconclusive and do not appear here. Calls follow the shape of the dose curve; as a rule, active = well fitted activation curve with a large enough effect; inconclusive = small, poorly fitted or top-dose-only effect; inactive = no such curve, though single readings can be large or run the other way. The list comes from a sample in which actives are over-represented; it also holds similar structures and randomly drawn compounds. Entries that show only a call come without a potency.
# Test: qHTS assay for re-activators of p53 using a Luc reporter; also: nearly all actives have a fitted effect of over 45% in size
# Conditions: H1299 p53-A138V BP100-luciferase reporter, luminescence, 24 h; series mostly up to 92.2 µM
# Excerpt: The p53 tumor suppressor plays a key role in suppression of tumorigenesis and in human carcinogenesis. It is frequently found inactivated in human cancers, mainly by point mutation. These point mutations are found in a wide variety of human cancers and a majority of them affect the DNA binding domain of the protein. The point mutations either alter native p53 conformation or abolish DNA contact. Additionally, cancer cells with p53 mutations are more resistant to chemo-radiation therapies. In order to find activators to reactivate this important protein, a cell-based screen for p53-dependent luciferase-reporter expression was developed. A p53-null H1299 lung cancer cell line was stably co-transfected with a temperature sensitive p53 mutant, p53-A138V, and a p53-responsive BP100-luciferase reporter. This cell model has previously been characterized in a gene chip profiling experiment for p53 activation. By lowering the culture temperature from 37 deg C (mutant p53 conformation) to 32 deg C (w.t. p53 conformation), a 30-60 fold increase in activation of luciferase activity is observed. At assay temperate, 37 deg C, basal reporter expression is very low and after the addition of detection reagent, a luminescent read-out is carried out. NIH Chemical Genomics Center [NCGC] NIH Molecular Libraries Probe Production Centers Network [MLPCN] MLPCN Grant: DA031088-01A1 Assay Provider (PI): Yi Sung, University of Michigan at Ann Arbor
# 5ul of 1000 cells per well are dispensed in all wells except column 4, into white solid-bottom TC-treated Kalypsys plates. The cells are kept in Opti-MEM and supplemented with 10% FBS and dispensed using a Multidrop (Thermo). Then using the Kalypsys pin-tool, 23nl of compounds are pinned. The compounds are starting concentration at 10mM, with 1:5 dilution, 4 points, and the control compound nocodazole is pinned in column 1 at 25mM, 1:3 dilution, in duplicate, 25mM nocodazole is pinned in column 2. Please note, all concentrations are working concentrations. 5ul of 1pM purified luciferase enzyme is dispensed using the Kalypsys dispenser in column 4. Plates are incubated for 24 hrs at 37 deg C, 5% CO2, and 95% humidity. Then 4ul of the detection reagent Amplite (ABD Bioquest) is added using the Kalypsys dispenser. Plates are incubated for 10 min at ambient room temperature and are then read on the ViewLux (Perkin Elmer) using a clear filter for a luminescent read-out.
# Potency is read from the fitted curve at half-maximal effect.
row,SMILES,Potency
1,CCCCNc1c(-c2ccc(OC)c(Sc3ccc(OC)cc3)c2)nc2ccc(Cl)cn12,inactive
2,CCNC(=O)CSc1nc(-c2ccccc2)cs1,inactive
3,CC(C)(C)OC(=O)C[C@H]1C/C=C\C[C@@H](CC(=O)N[C@H](CO)Cc2ccccc2)C(=O)NC[C@@H](c2ccccc2)OC1=O,inactive
4,CN(Cc1ccc(CNC[C@H]2O[C@@H](n3cnc4c(N)ncnc43)[C@H](O)[C@@H]2O)o1)S(C)(=O)=O,inactive
5,O=C(/C=C/c1ccc2c(c1)OCCO2)c1ccc(O)cc1,22.4 µM (active)
6,CCN1C[C@@H]2[C@@H]3C(=O)N(Cc4ccccc4)C(=O)[C@@H]3[C@](Cc3ccccc3)(C(=O)OC)N2C1=NC1CCCCC1,inactive
7,O=C(COC(=O)c1cc[n+]([O-])cc1)Nc1ccc(Cl)c(C(F)(F)F)c1,inactive
8,CC[C@@H](C)[C@@H]1CN([C@@H](C)CN2CCC[C@H]2CN2C(N)=NC[C@H]2C(C)C)C(=N)N1CCc1ccc(Cl)c(Cl)c1,inactive
9,CCOC(=O)C1=C(C)N(C[C@@H]2CC[C@@H](Cc3ccc(-c4ccccc4)cc3)O2)C(=O)NC1c1ccc([N+](=O)[O-])cc1 (stereo partly specified),inactive
10,CCOC(=O)[C@H]1[C@H]2COc3ccccc3[C@@H]2N2C(=O)CN(Cc3ccccc3)C(=O)[C@@]12C,inactive
11,Cc1cc(C(=O)NNC(=O)c2ccccc2O)c(C)o1,inactive
12,O=C1[C@@H](c2ccccc2)[C@@H](c2ccccc2)N1c1cccnc1,inactive
13,O=c1c2ccccc2c(-c2ccc(F)cc2)nn1-c1ccc(C(F)(F)F)cc1,inactive
14,Cc1cccc(C)c1Nc1nnc(SCC(=O)NCCCN2CCCC2=O)s1,inactive
15,CCCN=C1N(C)C[C@@H]2[C@@H]3C(=O)N(Cc4ccccc4)C(=O)[C@@H]3[C@](C)(C(=O)OC)N12,inactive
16,O=C(/C=C/c1ccc(Cl)c([N+](=O)[O-])c1)c1ccc(O)cc1,inactive
17,COc1ccc(C(=O)COC(=O)CN2C(=O)C3CC=CCC3C2=O)c(OC)c1 (stereo unspecified),inactive
18,COc1ccc(OC)c(NC(=O)COC(=O)Cc2ccsc2)c1,inactive
19,O=C(COC(=O)c1cccc(Cl)c1)NC(=O)NCc1ccccc1,inactive
20,CCn1c(=S)[nH]c2cc(S(=O)(=O)N3CCOCC3)ccc21,inactive
21,O=C(N[C@H]1C/C=C\C(c2ccc(F)cc2)N(Cc2ccccc2)C(=O)C1)OCC1c2ccccc2-c2ccccc21 (stereo partly specified),inactive
22,O=C(NCC#CCSc1nnc(-c2cccc3ccccc23)o1)c1cccs1,inactive
23,O=C1c2ccccc2[C@@H]2C[C@@H](O)[C@H](Nc3ccccc3Cl)CCN12,inactive
24,Brc1ccc(-c2noc(-c3ccccc3)n2)o1,inactive
25,O=C(O)/C=C/c1ccc2c(c1)OCCO2,inactive
26,Cc1c(Cl)cnc(NC(=O)COC(=O)C2CCCC2)c1Cl,inactive

row,SMILES,Potency
1,CC[C@]12c3[nH]c4ccc(OC)cc4c3CCN1C(=O)C(CC(=O)NCCN1CCOCC1)C[C@@H]2C(=O)N1CCN(C(=O)C2CC2)CC1 (stereo partly specified),inactive
2,CN(C)C(=O)CCc1ccc2c3c([nH]c2c1)[C@]1(C)[C@@H](C(=O)N2CCOCC2)C[C@H](CC(=O)NCCc2ccccn2)C(=O)N1CC3,inactive
3,C[C@H](CO)N1C[C@H](C)[C@@H](CN(C)Cc2ccc(-c3ccccc3)cc2)Oc2ccc(NC(=O)Cn3cnnn3)cc2C1=O,inactive
4,COCCN(CCOC)S(=O)(=O)NC[C@H]1O[C@@H](n2cnc3c(N)ncnc32)[C@H](O)[C@@H]1O,inactive
5,CC[C@]1(C(=O)OC)[C@H]2C(=O)N(Cc3ccccc3)C(=O)[C@H]2[C@H]2CN=C(SCc3ccc(C#N)cc3)N21,inactive
6,CCN(C(=O)COC(=O)CCC(=O)c1cccs1)C1CCCCC1,inactive
7,Cc1ccsc1C(=O)NNC(=O)COc1ccc(Br)cc1,inactive
8,COc1ccccc1-c1nnc2n1N=C(c1ccc(OC(F)F)c(OCC3CC3)c1)CS2,inactive
9,CC(C)n1cnc2c(NCc3ccccc3)cc(N[C@@H](CO)Cc3ccccc3)cc21,inactive
10,Cc1ccc(S(=O)(=O)N2C[C@@H]3CCCC[C@@H]3[C@@H](C)[C@H]2c2cn(Cc3ccccc3)c3ccc(F)cc23)cc1,inactive
11,O=C(CSc1ncn[nH]1)Nc1nc(-c2cccc([N+](=O)[O-])c2)cs1,inactive
12,COc1cc(OC)cc(C(=O)NC(C(=O)N2CCC2)C(C)C)c1 (stereo unspecified),inactive
13,COc1cc(NC(=O)c2[nH]cnc2C(N)=O)cc(C(=O)Nc2cccc(C(F)(F)F)c2)c1,inactive
14,Cc1ccc(S(=O)(=O)N2CCN(C(=O)CN3C(=O)NC(C)(c4ccc(Cl)cc4)C3=O)CC2)c(C)c1 (stereo unspecified),inactive
15,Cc1noc(C)c1NC(=O)Nc1ccc2c(c1)C(=O)N([C@H](C)CO)C[C@H](C)[C@@H](CN(C)C(=O)Nc1ccc(C(F)(F)F)cc1)O2,inactive
16,CN(C(=O)CSc1cccc[n+]1[O-])C1CCCCC1,inactive
17,Cc1ccc(S(=O)(=O)N2CCN(C(=O)COC(=O)CNC(=O)c3ccc(C(C)(C)C)cc3)CC2)c(C)c1,inactive
18,CC(=O)C[C@H](O)CC(=O)[C@@H]1OC(=O)[C@@H](C)C/C=C\Cc2ccccc21,inactive
19,O=C(NOCc1ccccc1)c1cccc([N+](=O)[O-])c1,inactive
20,COc1ccc(C(=O)Nc2cc(S(=O)(=O)N3CCCC3)ccc2Cl)cc1,inactive
21,CCC(CO)Oc1cc(NCc2ccccc2)c2ncn(C3CCCC3)c2c1 (stereo unspecified),inactive
22,Nc1ncnc2c1ncn2[C@@H]1O[C@H](CNS(=O)(=O)c2ccc(-c3ccno3)s2)[C@@H](O)[C@H]1O,inactive
23,CCOC(=O)C1=CN(Cc2ccc(Br)cc2)S(=O)(=O)NC1C (stereo unspecified),inactive
24,COc1cc(C(=O)NC2CCN(C)CC2)ccc1Nc1ncc2c(n1)N(C1CCC(O)CC1)CCC(=O)N2C (stereo unspecified),inactive
25,CC[C@@]1(C(=O)OC)N[C@H](CN(C)C(C)=O)[C@@H]2C(=O)N(C)C(=O)[C@@H]21,inactive
